Among all 340,000 compounds or so, about 800 (0.24%) were called active. The list comes from a sample in which actives are over-represented; it also holds similar structures and randomly drawn compounds. A number with no mark means an inactive call.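 How the source made its calls: active means activation above the mean over all tested compounds plus 3 SD (cut at about 30% in these data); inactive means the rest.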

In PubChem BioAssay AID493008 (The Scripps Research Institute Molecular Screening Center, 2010) one finds activation data, which are given here for 59 compounds.

For this assay, the target named is Troponin I, cardiac muscle (Homo sapiens) + Troponin T, cardiac muscle (Homo sapiens) + Troponin C, slow skeletal and cardiac muscles (Homo sapiens) (UniProt P19429+P45379+P63316). The assay can be described thus: cardiac RTF calcium sensitivity activators, primary screen, biochemical, IANBD-TnC fluorescence, EC20 calcium (AID 493008).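 Further: rise in fluorescence read as greater calcium sensitivity of cardiac thin filaments.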 To be noted: IANBD-labeled TnC RTF fluorescence at EC20 calcium; at 7.2 µM; hits give high values; 0% EC20 calcium, 100% full calcium.
Turning to `Cc1cccc(C)c1NC(=O)CCCSc1nnc(-c2ccco2)n1-c1ccccc1`, the activation was -3.75%.
`COc1ccccc1-n1nnnc1S(=O)(=O)Cc1ccc(Cl)cc1`: the activation is -4.59%.
In the case of `CC1CN(Cc2ccccc2)C(=S)NC1=O` (centres undefined), the activation is -1.27%.
`CCCC(C)C(=O)Nc1ccc(NC(C)=O)cc1` (centres undefined): the activation was -2.2%.
In the case of `COc1ccc(CNCCCNCc2ccc(OC)c(OC)c2)cc1OC` it was 0.94%.
In the case of `Nc1ncnc2c1ncn2[C@@H]1O[C@H](CNS(=O)(=O)c2ccc(-c3ccno3)s2)[C@@H](O)[C@H]1O`, the activation is -2.32%.
Take `Cc1ccc2[nH]c(=O)c(-c3nc4c(C)cccn4c3NCc3ccco3)cc2c1`: the activation is -3.25%.
In the case of `O=C(NC(=O)N1CCOCC1)c1ccccc1`, the activation is -4.59%.
Regarding `O=C(NCc1ccccc1CN1CCCC1)c1cccc(S(=O)(=O)Nc2ccc(F)cc2)c1`, the activation is -1.12%.
In the case of `CN1C(=O)/C(=C/C=C2\SCCN2C)OC1=S` it was 34% (active).
In the case of `COc1ccc(C2c3ccc(O)cc3Oc3ncn(CCCO)c(=N)c32)cc1OC` (centres undefined) it was 91.1% (active); in that of `Cc1nc(N=C(N)N)nc2c(C)cccc12`, -2.23%; in that of `N#C/C=C(/c1ccc(F)cc1)N1CCOCC1`, 0.45%.
In the case of `NS(=O)(=O)c1ccc(N=Nc2c(O)[nH]c3ccc(Br)cc23)cc1` it was -6.02%.
Take `CCOc1ccc(N(CC(=O)NCCOc2ccccc2OC)S(=O)(=O)c2ccccc2)cc1`: the activation was 2.75%.
As to `CCC1CCCCN1C(=O)Nc1cccc(NC(=O)N2CCCCC2CC)c1` (centres undefined), the activation is -3.65%.
`CCCCCCc1cc2cc(-c3nnc(-c4ccccc4)o3)c(=O)oc2cc1O`: the activation is 76.8% (active).
The result for `OCC[C@H]1C[C@@H](O)[C@H](O)[C@]2(OCCCc3ccccc32)O1` reads 2.9%; that for `O=C(NC1CCCC1)C(c1ccco1)N(C(=O)c1csnn1)c1ccccc1` (centres undefined), -5.15%; that for `O=C(COC(=O)c1ccc(S(=O)(=O)Nc2ccccc2)cc1)NCC1CCCO1` (centres undefined), -3.25%.
The result for `CC1(C)Cc2nc3sc4c(SCC(=O)NC(c5ccccc5)c5ccccc5)ncnc4c3cc2CO1` reads -4.73%.
For the compound `C/C(N)=C(/C#N)C(=O)COC(=O)C1=NN(c2ccccc2)C(=O)CC1`, the activation was 1.28%.
On to `Cc1ccc(C2=CSC3=NS(=O)(=O)CCN23)cc1C`, for which the activation is 13.6%.
The result for `COc1ccc(N(C(=O)CNC(=O)c2ccco2)C(C(=O)NCC2CCCO2)c2ccccc2)cc1Cl` (centres undefined) reads -5.45%; that for `O=C(CSc1nnc(C2CC2)n1Cc1ccccc1)Nc1cccnc1Cl`, 1.37%.
In the case of `Nc1nc(SCC(=O)N2CCN(S(=O)(=O)c3ccc(Cl)cc3)CC2)n[nH]1` it was 11.6%.
For the compound `Cc1cccc(N(C(=O)Cc2cccs2)C(C(=O)NC2CCCC2)c2ccsc2)c1` (centres undefined), the activation is 2.2%.
For `COc1cccc2c1C(=O)c1c(O)c3c(c(O)c1C2=O)CC(O)(C(C)=NNC(=O)c1ccc(Cl)c(Cl)c1)CC3OC1CC(N)C(O)C(C)O1` (centres undefined), the activation was 220% (active).
Consider `CC1CCCCC12NC(=O)N(CC(=O)OCc1c(F)cccc1Cl)C2=O` (centres undefined), for which the activation is -6.16%.
The result for `CCOc1ccc(OCC(=O)OC(C)C(=O)NC2CCCCC2C)cc1` (centres undefined) reads 0.95%.
In the case of `CCc1ccc2ncc(C(=O)c3ccccc3)c(N3CCOCC3)c2c1`, the activation was 6.46%.
In the case of `CCCC1OC23CCCCC2C(C#N)(C#N)C1(C#N)C(=N)O3` (centres undefined) it was 35% (active); in that of `COc1ccc(C(=O)OCc2cc(=O)n3ccsc3n2)cc1F`, -7.02%; in that of `Cc1ccc(CS(=O)(=O)CCC(=O)NC2CC2)cc1`, -1.46%.
The result for `CN1CCNC(=O)C1CC(=O)NCCC1=CCCCC1` (centres undefined) reads 9.88%; that for `CC(=O)c1cc2c(cc1NC(=O)Cn1nc(-c3ccc(F)cc3)ccc1=O)OCO2`, 1.13%.
Turning to `Cc1ccc2nc(SCC(=O)N3CCN(c4ccccc4)CC3)nc(=O)n2c1`, the activation was -2.94%.
The result for `CCCCNC(=O)Nc1c(C)cc(SC#N)cc1C` reads -8.62%; that for `Oc1ccc2ccc3cccc[n+]3c2c1`, 720% (active).
With `CC1CCCN(CC(O)COc2ccc3c(c2)OCO3)C1` (centres undefined), the activation is -0.7%.
As to `O=S(=O)(Nc1cccc(Oc2ccc(Cl)cc2)n1)c1ccc(F)cc1`, the activation was -5.16%.
The result for `CCN1/C(=C\c2ccc3ccccc3[n+]2CC)Sc2cc(C)ccc21` reads 38.1% (active).
As to `COc1cccc(NS(=O)(=O)c2ccc3[nH]cc(C(=O)NCCCOC(C)C)c(=O)c3c2)c1`, the activation is 1.55%.
As for `COc1ccccc1N(CC(=O)Nc1ccc(C)cc1Cl)S(=O)(=O)c1cccs1`, the activation was -7.85%.
The result for `Cc1ccccc1OCCC(=O)OCC(=O)NC(C)c1ccccc1` (centres undefined) reads 1.21%; that for `C=CCn1c(SCC(=O)c2c(N)n(C)c(=O)n(C)c2=O)nc2sc(CC)cc2c1=O`, 1.89%; that for `CCCN(CCC)S(=O)(=O)c1ccc(C(=O)N2CC3CCC(CC3)C2)cc1`, -0.05%.
The result for `CC1(C)OC(=O)C(=CSc2ccc(C(C)(C)C)cc2)C(=O)O1` reads -0.02%.
As for `C[C@H](NC(=O)c1ccccc1Cl)C(=O)OCCOc1cccc(Cl)c1`, the activation was 1.17%.
In the case of `Cc1ccccc1NC(=O)CCNS(=O)(=O)c1ccc2[nH]c(=O)oc2c1` it was -6.99%; in that of `CCCN(CCC)C(=O)C1c2ccccc2Oc2ccccc21`, 98.3% (active); in that of `Cc1c(CCC(=O)O)c(=O)oc2cc3occ(-c4ccccc4)c3cc12`, 5.11%.
As to `CCN(CC)CCn1c2ccc(Cl)cc2c2nc(C)sc21`, the activation was 1.89%.
Consider `O=C(NC(=S)N1CCc2ccccc21)c1ccco1`, for which the activation was -3.2%.
As to `Cc1ccccc1-n1nc(SCC(=O)O)sc1=S`, the activation was -0.8%.
As to `O=C(c1c(Cl)nc2sccn12)N1CCCc2ccccc21`, the activation was -2.79%.
In the case of `NS(=O)(=O)c1ccc(NC(=O)COC(=O)c2c3c(nc4ccccc24)/C(=C\c2ccc4c(c2)OCO4)CCC3)cc1` it was 4.91%; in that of `O=C(N[C@H]1C/C=C\C(c2cccc(F)c2)N(Cc2ccccc2)C(=O)C1)OCC1c2ccccc2-c2ccccc21` (some centres undefined), -0.43%.
In the case of `C=CC[C@H](CC(=O)NCCO)C(=O)N[C@@H](COC(=O)[C@@H](CC=C)Cc1ccc(F)cc1)Cc1c[nH]c2ccccc12` it was 2.33%.
